Source: PubChem BioAssay AID1671189 (National Center for Advancing Translational Sciences (NCATS), 2021)
Hit rate of the full screen: of about 1,100 compounds, about 70 (6%) were called active. Roughly 22% stayed inconclusive and do not appear here. The call rests on the fitted dose curve; in most records, active means well fitted curve in the direction sought with a large enough effect; inconclusive means small, poorly fitted or top-dose-only effect, or another doubt; inactive means no such curve, though single readings can be large or run the other way. The sample as a whole holds a higher share of actives than the screen did.

These compounds were tested against Polyunsaturated fatty acid lipoxygenase ALOX12 (Homo sapiens) (UniProt P18054) (assay: Confirmatory qHTS assay for inhibitors of human arachidonate 12S-lipoxygenase (ALOX12): Round 2). Conditions: purified human 12-LOX, xylenol orange absorbance; series mostly up to 125 µM; activity change, negative = inhibition: at the top concentration.
Description: Assay Provider: Theodore R. Holman Ph.D. University of California, Santa Cruz, California Human lipoxygenase 12hLO is a member of the closely related lipoxygenase family of enzymes which catalyze the site-specific oxidation of arachidonic acid to various hormone precursor molecules and as such is a candidate for drug development in a variety of disease areas, such as cancer and inflammation. Inhibition of 12hLO activity was screened by utilizing arachidonic acid as a substrate. The extent of hydroperoxide product formation was measured by a secondary chromogenic reaction in which xylenol orange (XO, Sigma-Aldrich, cat. number 39,818-7) reacts with the ferric ions produced from the reaction between the hydroperoxide and ferrous ions. The Fe (III)-XO complex is characterized with red-shifted absorbance at 560 nm. A purified preparation of human 12hLO was supplied by Dr. Holman laboratory, University of California, Santa Cruz.
PROTOCOL TABLE SEQUENCE No. (e.g., 1, 2, 3, etc.); […] (e.g., Cells, Incubation, Reagent, etc.); VALUE; DESCRIPTION 1; Enzyme; 3 uL; 150 nM 12hLO enzyme solution dispensed in 1536-well Greiner black, clear bottom plates. 2; Compound; 23 nL; compounds and controls were added. 3; Incubate; 15 min; room temperature. 4; Substrate; 1 uL; 40 uM arachidonic acid (final concentration). 5; Incubate; 30 min; room temperature. 6; Reagent; 4 uL; Fe-XO solution was added to each well. 7; Incubation; 30 min; room temperature 8; Detector; absorbance; Read 1 at 405 nm absorbance using ViewLux (PerkinElmer) CCD imager. 9; Detector; absorbance; Read 2 at 573 nm absorbance using ViewLux (PerkinElmer) CCD imager. NOTES (numbers refer to sequence above) 1; 150 nM 12hLO (final concentration) in buffer solution (25 mM Hepes, 0.01% Triton X-100, pH 7.0) was dispensed in columns 1, 2, 5-48. Column 1 is neutral (100% activity). Buffer only was dispensed in columns 3 and 4 as no enzyme negative controls. The plates were covered with metal lids with gas-exchange holes. 2; Compounds were pin transferred via a Kalypsys Pin Tool (Wako USA) in column 5 - 48. Control compound was transferred in column 2, titration of nordihydroguaiaretic acid (NDGA, Sigma-Aldrich, N5023) with top concentration of 20 mM in DMSO then 1:3 dilution in duplicate. Dilution factor of 23 nL into 4 uL final assay volume. 3; Covered assay plates were incubated for 15 min at room temperature. 4; Substrate was added to start the reaction; 40 uM arachidonic acid (Sigma-Aldrich, St. Louis, MO) was dispensed throughout the plate. 6; Chromogenic detection reagent solution (divalent iron/xylenol orange, Fe-XO) was added to each well: 200 uM xylenol orange, 300 uM ferrous ammonium sulfate prepared freshly in 50 mM sulfuric acid. 8, 9; Two absorbance readouts were obtained at 405 nm and at 573 nm using a ViewLux high-throughput CCD plate imager (PerkinElmer). The 573 to 405 (Read 2 / Read 1) absorbance ratio was used to compute reaction progress.
On the % scale 0 is the no-effect control and ±100 the full control effect; potency means the concentration at half of the fitted maximal effect.

Polyunsaturated fatty acid lipoxygenase ALOX12 (Homo sapiens), sequence (P18054 whole entry, looked up): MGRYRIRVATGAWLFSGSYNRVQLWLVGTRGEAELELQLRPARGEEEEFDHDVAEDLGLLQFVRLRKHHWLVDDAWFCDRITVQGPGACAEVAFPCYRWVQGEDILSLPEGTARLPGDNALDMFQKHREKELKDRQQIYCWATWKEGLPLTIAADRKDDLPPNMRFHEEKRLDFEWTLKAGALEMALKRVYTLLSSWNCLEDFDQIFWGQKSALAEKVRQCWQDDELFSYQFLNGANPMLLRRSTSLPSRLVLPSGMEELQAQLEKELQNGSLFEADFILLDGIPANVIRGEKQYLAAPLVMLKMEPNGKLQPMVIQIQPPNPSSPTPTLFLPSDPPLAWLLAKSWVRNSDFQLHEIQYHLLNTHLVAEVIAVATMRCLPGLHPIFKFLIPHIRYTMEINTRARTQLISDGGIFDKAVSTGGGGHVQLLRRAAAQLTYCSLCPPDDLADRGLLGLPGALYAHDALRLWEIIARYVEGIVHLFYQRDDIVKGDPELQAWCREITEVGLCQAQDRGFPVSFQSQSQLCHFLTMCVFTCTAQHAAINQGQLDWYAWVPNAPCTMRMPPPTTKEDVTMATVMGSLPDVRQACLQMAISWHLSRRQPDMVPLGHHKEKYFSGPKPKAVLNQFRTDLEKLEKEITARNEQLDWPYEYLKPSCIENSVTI

Activity change, negative = inhibition, inactive:
CN1CC(=O)N(C2CCCNCC2)Cc2c1ncnc2N1CCCC(O)C1 (stereo not given) -10.7%
Cn1ccnc1C(O)c1cc2n(n1)CCN(S(=O)(=O)C1CC1)C2 (stereo not given) 1.79% [at 64.5 µM]
CC1CCCN(c2ncnc3c2CN(C2CCCNCC2)C(=O)CN3C)C1 (stereo not given) -9.31%
COc1ccccc1C(=O)N1CCn2c(nnc2C2CCNCC2)C1 -23.8%
CSc1ccc(-c2ccc(C=O)cc2)cc1 -29.7% [at 233 µM]
CC(=O)N1Cc2ccccc2OC2(CCN([S+](C)(=O)[O-])CC2)C1 -1.67%
Cc1ccc(CN2CCC3(CC2)Cc2ccccc2CNC3=O)cc1C -18.2%
O=C(N1CCOCC1)N1CCCC1c1nnc2n1CCNC2 (stereo not given) -9.23%
COc1ccc(C(=O)N2CC(Oc3ccc4c(c3)OCO4)C2)cc1 -21.1%
CN1CC(=O)N(C2CCCNC2)Cc2c(NC3CCCCCC3)ncnc21 (stereo not given) -16.7%
O=C1NCc2ccccc2CC12CCN(Cc1ccc(Cl)cc1)CC2 -21.7%
O=C1NCc2ccccc2CC12CCN(Cc1ccccc1Cl)C2 (stereo not given) -22.5%
COc1cccc(-c2ccc(CN)cc2)c1 -0.015%
CNCCN1C(=O)CC[C@H]2CN(C(=O)c3ccc(Cl)cn3)CC[C@H]21 -6.14% [at 64.5 µM]
Cc1ccc(CN2CCC3(Cc4ccccc4CNC3=O)C2)cc1C (stereo not given) -25.3%
COCc1cc(C[C@@H]2CC[C@H](O)[C@@H](CNC(=O)NC(C)C)O2)no1 -10.6% [at 64.5 µM]
CNc1nnc(-c2cccc3ccccc23)s1 1.24% [at 64.5 µM]
O=S(=O)(Nc1ncc(CN2CC[C@H]3CNC[C@H]32)cn1)c1ccccc1 -2.77% [at 64.5 µM]
NC(Cc1ccccc1)C(=O)N1CCC2(CC1)CN(C(=O)c1ccc(Cl)cc1)CCO2 (stereo not given) -0.789%
COc1ccc(CNc2ncnc3c2CN(C2CCCNC2)C(=O)CN3C)cc1 (stereo not given) -15.2%
O=C(c1cc(C2CC2)nc2onc(C3CCCNC3)c12)N1CCCCC1 (stereo not given) -15.8%
O=C(N1CCCC1)N1CCn2c(nnc2-c2cncc(Br)c2)C1 -10.2%
CCNC(=O)N[C@@H]1C=C[C@@H](c2c(C)nn(-c3ccc(OC)cc3)c2C)C1 2.01% [at 64.5 µM]
O=C1Nc2ccccc2C12CCN(Cc1ccccc1)C2 (stereo not given) -20.4%
Cc1cc(C(=O)NCc2ccc(F)cc2)c2c(C3CCNC3)noc2n1 (stereo not given) -2.62%
CCCC(=O)N1Cc2ccccc2CC2(CCN(Cc3ccccc3)CC2)C1 -3.28%
c1cc(NCCN2CCCC2)ccn1 -4.41% [at 233 µM]
O=C1CCN(C(=O)[C@@H]2CCCN2Cc2ccc(C(F)(F)F)cc2)CCCCCCN1 0.301% [at 64.5 µM]
CCCC(=O)N1Cc2ccccc2CC2(CCN(Cc3ccc(O)cc3)C2)C1 (stereo not given) -12.5%
COc1cccc(N2C(=O)NC(=NC3CCCC3)C23CCCN(CC2CC2)C3)c1 (stereo not given) -17.4%
CN1CC(=O)N(C2CCCNC2)Cc2c(NCC3CCCCCC3)ncnc21 (stereo not given) -26.4%
Fc1ccc(OC2CN(Cc3ccc(C(F)(F)F)cc3)C2)cc1F -5.08%
O=C(C1CCCC1)N1Cc2ccccc2CC2(CCN(Cc3ccncc3)C2)C1 (stereo not given) -11.8%
CNC(C)c1cccc(OC)c1 (stereo not given) -2.95% [at 233 µM]
CCC(=O)NC(c1ccco1)c1cc(Cl)c2cccnc2c1OC (stereo not given) 10.7% [at 64.5 µM]
Cc1nc(N2CCC(C(=O)NCc3ccc(C(C)C)cc3)CC2)cc(C(F)(F)F)n1 -13.4% [at 64.5 µM]
N#Cc1ccc(CN2CCn3c(nn(-c4cccc(Cl)c4)c3=O)C2)cc1 -26.4%
C1CNCC(c2nc(C3CCOCC3)no2)C1 (stereo not given) -7.31% [at 64.5 µM]
O=C(O)CCCC(=O)N1Cc2ccccc2CC2(CCCN2Cc2ccccc2)C1 (stereo not given) -17.9%
CN1CC(=O)N(C2CCCNC2)Cc2c(NC3CCC3)ncnc21 (stereo not given) -14.2%
CNCc1ccccc1Cl -9.03% [at 233 µM]
C=CCNC(=O)[C@@H]1Cc2cn(CC#CC)c3cccc(c23)[C@H](CC(C)C)N1 24% [at 64.5 µM]
Cc1cc(C)cc(-c2ccc(CN3CCCC(c4nc5ccc(F)cc5c(=O)[nH]4)C3)cc2)c1 (stereo not given) -20.9%
CCn1cc(-c2ccc(C)cc2)cc1C(=O)N1CCN(c2ccccn2)CC1 -19.2% [at 64.5 µM]
CN1CC(=O)N(C2CCCNCC2)Cc2c1ncnc2N1CCC(N2CCCCC2)CC1 (stereo not given) -3%
CC[C@@](N)(C(=O)O)c1ccc(C(=O)O)cc1 8.94%
N#Cc1cc2nc(O)c(O)nc2cc1[N+](=O)[O-] -5.48%
CC(=O)N1CCN(C(=O)CSCC(=O)O)C[C@H]1C(=O)N[C@H]1CCCNC1=O -4.79% [at 64.5 µM]
COc1ccccc1-c1ccc(CN2CCCC(c3nc4ccc(F)cc4c(=O)[nH]3)C2)cc1 (stereo not given) -29.2%
CCOc1cccc(CN2CCC3(Cc4ccccc4CNC3=O)C2)c1 (stereo not given) -12.7%
Cc1ccc(CCN2CCCCC23Cc2ccccc2CN(C(=O)CCCC(=O)O)C3)cc1 (stereo not given) -13.9%
O=Cc1cccc(N2CCN(C(=O)c3ccc4c(c3)OCO4)CC2=O)c1 -11%
CN(C)CCCC(=O)N1Cc2ccccc2CC2(CCCCN2CC2CCNCC2)C1 (stereo not given) -14.8%
Nc1ccccc1CN1CCCC2(Cc3ccccc3CNC2=O)C1 (stereo not given) -0.411%
CCC(=O)N1Cc2ccccc2CC2(CCN(Cc3ccncc3)CC2)C1 1.87%
COC(=O)[C@H](c1ccccc1Cl)N1CCc2sccc2C1 -3.69%
O=C(OCC#CCSc1nnc(-c2cccc3ccccc23)o1)c1ccsc1 -10.6% [at 64.5 µM]
O=c1[nH]c(C2CCCN(Cc3ccc(-c4cc(F)cc(F)c4)cc3)C2)nc2ccc(F)cc12 (stereo not given) -20.1%

Potency, active:
Cc1ccc(-c2cc(-c3ccc(C)o3)nc(N)c2C#N)cc1 3.06 µM
O=C(c1ccc(Cl)cc1)N1CC2(CCN(Cc3ccc(Cl)cc3)C2)Cc2ccccc21 (stereo not given) 1.56 µM
COc1ccc(-c2noc([C@@H]3Cc4nc[nH]c4CN3C(=O)NC3CCCCC3)n2)cc1 10 µM
O=C1N[C@@H]2CCN(S(=O)(=O)c3ccc(Cl)cc3)[C@@H]2C(=O)N1c1ccc(Oc2ccccc2)cc1 7.94 µM
O=C(Nc1ccc(Oc2ccccc2)cc1)O[C@@H]1CO[C@H]2[C@@H]1OC[C@@H]2NS(=O)(=O)c1ccc(Cl)cc1 5.01 µM
COc1ccccc1CNC(=O)Nc1cccs1 21.7 µM
CCC(=O)NC(c1ccco1)c1cc(Cl)c2cccnc2c1O (stereo not given) 2.17 µM
CC(=O)NC(C)c1cc(Cl)c2cccnc2c1O (stereo not given) 6.85 µM
CCCCNc1oc(-c2cccc3ccccc23)nc1C#N 19.3 µM
Clc1ccc(NCCN2CCCC2)cc1 90.2 µM
O=C1NCc2ccccc2CC12CCN(Cc1ccc(Cl)cc1)C2 (stereo not given) 27.5 µM
O=C(c1ccc(Cl)cc1)N1CC2(CCCN(Cc3ccc(Cl)cc3)C2)Cc2ccccc21 (stereo not given) 4.94 µM
